This is part of a sample that, as a whole, favours compounds with a hit. Of some 79,000 tested, about 15% had one in any assay. A number with no mark means an inactive call. Activity calls are given as the source filed them. Rule as the data show it: active = growth inhibition above about 70%; inactive = the rest.
Columns and labels:
[1] = NCI Yeast Anticancer Drug Screen. Data for the rad50 strain (AID 155);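 also: 0% = growth of vehicle-only cultures of the same strain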; settings: S. cerevisiae rad50 strain growth inhibition, active compounds read high
In short: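 Readout: growth inhibition relative to vehicle-treated cultures. Compound exposure was carried out in a genetically defined yeast strain deficient in DNA damage repair.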

[2] = NCI Yeast Anticancer Drug Screen. Data for the mec2-1 strain (AID 157); settings: S. cerevisiae mec2-1 strain, active compounds read high
In short: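 Readout is yeast growth inhibition, normalised to vehicle-treated controls, in the mec2-1 strain exposed to compound.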

[3] = NCI Yeast Anticancer Drug Screen. Data for the sgs1 mgt1 strain (AID 161);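 also: 0% = growth of cultures given vehicle only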; settings: S. cerevisiae sgs1 mgt1 strain, active compounds read high
In short: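 Compounds are added to genetically altered yeast, and growth is compared with cultures given vehicle alone to give percent inhibition.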

[4] = NCI Yeast Anticancer Drug Screen. Data for the cln2 rad14 strain (AID 165);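 also: 0% = growth equal to vehicle treated cultures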; settings: S. cerevisiae cln2 rad14 strain, active compounds read high
In short: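 Relative to vehicle controls, growth inhibition of compound-treated cln2 rad14 yeast was recorded.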

[5] = NCI Yeast Anticancer Drug Screen. Data for the bub3 strain (AID 167); settings: S. cerevisiae bub3 mutant strain, active compounds read high
In short: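 Readout: yeast growth inhibition, expressed relative to vehicle-only wells. The test organism is a mutant strain from a panel with lesions in DNA repair or checkpoint genes.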

[6] = NCI Yeast Anticancer Drug Screen. Data for the mlh1 rad18 strain (AID 175); settings: S. cerevisiae mlh1 rad18 strain growth inhibition, active compounds read high
In short: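 Test agents were incubated with a yeast strain of defined genotype (DNA damage repair defect). Inhibition of growth was derived by comparison with vehicle-exposed cultures.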

[7] = at 5.0 µM (retest, dose inferred, filed as 0.5)
[8] = at 50.0 µM (retest, dose inferred, filed as 5.0)

Structure (SMILES) | growth inhibition [1, 7] | growth inhibition [1, 8] | growth inhibition ([1]; at 50.0 µM) | growth inhibition [2, 7] | growth inhibition [2, 8] | growth inhibition ([2]; at 50.0 µM) | growth inhibition [3, 7] | growth inhibition [3, 8] | growth inhibition ([3]; at 50.0 µM) | growth inhibition [4, 7] | growth inhibition [4, 8] | growth inhibition ([4]; at 50.0 µM) | growth inhibition [5, 7] | growth inhibition [5, 8] | growth inhibition ([5]; at 50.0 µM) | growth inhibition [6, 7] | growth inhibition [6, 8] | growth inhibition ([6]; at 50.0 µM)
Cc1c2ccncc2cc2c3ccccc3n(C)c12 | -23% | 97% (active) | 99% (active) | -58% | 97% (active) | 98.7% (active) | -45% | 97% (active) | 98.7% (active) | -50% | 98% (active) | 98.2% (active) | -63% | 98% (active) | 98.8% (active) | -95% | 97% (active) | 99.2% (active)
C#CC(C)(C)Nc1c2ccccc2nc2ccccc12 | 7% | 98% (active) | 98.2% (active) | 2% | 97% (active) | 94.6% (active) | -1% | 98% (active) | 98.8% (active) | 0% | 94% (active) | 93.7% (active) | -2% | 98% (active) | 97.5% (active) | 11% | 98% (active) | 98.7% (active)
Oc1ccc(/C=N/NC(=S)Nc2ccccc2)nc1 | 1% | 53% | 82.8% (active) | 4% | 60% | 86.8% (active) | 6% | 69% | 82.8% (active) | -9% | 42% | 68.7% | 11% | 72% (active) | 84.3% (active) | 0% | 78% (active) | 84.2% (active)
